Compound activity from PubChem BioAssay.
Shown are actives, neighbours in structure and some others; about 2.9% of the full set was active somewhere.
TRPM1 prom inh: reduces MITF-dependent TRPM1 promoter luciferase signal; SK-MEL-5 TRPM1 promoter luciferase, 24 h; inhibition, % at 12.5 µM; hit rate 0.83% among 330,000;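 active means mean inhibition across replicates of 60% or more, whatever share of single replicates reaches that level; inconclusive means some that reach 60%, reason not given; inactive means mean inhibition across replicates below 60%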
Wnt act: activators of Wnt/beta-catenin signaling; Wnt/beta-catenin reporter cell assay, activator, plate reader; activation, % at 9.35 µM; hit rate 1.2% among 300,000; in the data active means activation above about 30%, passing the limit was not always enough; inconclusive means no clear call, values can overlap the other calls;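 further: 0% = neutral control wells and 100% = positive control wells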
PfHsp90 set2: inhibits growth of yeast expressing Plasmodium falciparum Hsp90; S. cerevisiae expressing PfHsp90, BacTiter-Glo ATP, 48 h; yeast lacking PDR1 and PDR3 efflux regulators; inhibition, % at 9.4 µM; hit rate 0.32% among 310,000; AID 504621;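 active means every replicate shows inhibition above about 80%, whatever the replicate mean, limit read from the data; inconclusive means mean inhibition reaches the set limit but some replicate falls short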;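 further: 0% = DMSO neutral controls and 100% = 20 µM radicicol positive controls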
MITF act: MITF TRPM1 promoter activation in melanoma cells | SK-MEL-5 TRPM1-promoter luciferase, 24 h; % of positive control, neutral wells = 0 | activation, % at 12.5 µM | AID 588334 | hit rate 0.75% among 300,000;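 active means mean activation of at least 80% with every replicate also reaching 80%; inconclusive means mean reaches 80% but some replicate falls short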;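 further: 0% = neutral control wells and 100% = parthenolide positive control wells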
NSD2 HMT inh: inhibitors of human histone methyltransferase NSD2; hit rate 0.54% among 310,000; AID 743445; inhibition, % at 12.5 µM; O96028; NSD2 peptide methylation, AlphaScreen, 120 min; in the data active means inhibition above about 50%
Glyco luc inh: blocks N-linked glycosylation in D54 reporter cells | D54 ERlucT glycosylation luciferase reporter, 24 h; percent of 100 nM tunicamycin response | reporter increase, % at 12.5 µM | hit rate 0.23% among 360,000 | AID 588692;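 active means mean luciferase reporter signal, scaled so untreated is 0 and the glycosylation-blocking control 100, at or above a set limit in every replicate; inconclusive means mean reaches the limit but not every replicate does; inactive means mean below the limit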;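 further: luciferase carries N-glycosylation sites so blocking glycosylation raises the light; 0% = median of neutral control wells and 100% = median of 100 nM tunicamycin wells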
Numbers without * were called inactive; ? = inconclusive; . = not tested or not shown.

SMILES	TRPM1 prom inh	Wnt act	PfHsp90 set2	MITF act	NSD2 HMT inh	Glyco luc inh
C#CC[N+](C)(C)CCCCCCCCC	12	-1	9	-13	2	30*
COc1ccc(COc2ccc3ccc(=O)oc3c2)cc1	-118	26	-1	118*	-3	-2
COC(=O)C1=C(C)N(Cc2ccc(Br)cc2)C(=S)NC1c1cccc(Br)c1 (stereo not given)	.	-4	.	.	.	.
COCCNC(=O)/C(C#N)=C/c1cc(C)n(C2CCCCC2)c1C	-87	12	-2	91*	0	-11
CC(=O)Nc1ccc(/C=N/Nc2nc3ccccc3s2)cc1	-41	57*	-29	53	-1	-12
CC1(C)c2[nH]c3ccccc3c2C[C@@H]2C(=O)N(c3ccc(F)cc3F)C(=O)N21	0	-1	-2	5	.	0
N#Cc1c(-n2ccnc2)cccc1-n1ccnc1	-5	.	7	5	2	0
CCCCCCCNC(=O)C1(CC2CC(c3cccc(Br)c3)=NO2)CCNCC1 (stereo not given)	99*	-23	-14	-99	.	-15
O=C(Nc1ncccc1O)c1ccc(Oc2ccccc2)cc1	-47	37*	29	47	8	-1
CCc1nnc(NC(=O)c2ccc3ncsc3c2)s1	-40	34*	-18	45	-2	1
Fc1ccc(-c2cn3cc(C(F)(F)F)cc(Cl)c3n2)cc1	-36	49*	6	39	0	-11
Cn1c(SCC(=O)c2ccccc2)nnc1-c1ccccn1	-42	57*	-1	.	-3	-4
CCOC(=O)c1sc(=NC(=O)COc2ccccc2)n(C)c1C	-24	14	-13	24	-2	2
Cc1ccc(-c2nc(-c3ccncc3)no2)cc1	-23	33*	-1	23	0	-12
COc1cc(C(CCN2CCCC(C)C2)c2c(OC)cc(OC)c3c(-c4ccccc4)cc(=O)oc23)cc(OC)c1OC (stereo not given)	90*	.	-14	-90	.	-4
CCOC(=O)c1c(C)n(-c2ccc(C)cc2)c2ccc(OCC(O)CNCC3CCCO3)cc12 (stereo not given)	69*	.	7	-70	.	-6
C=C1C(=O)CC2=C1[C@](Cc1ccc(F)cc1)(C(=O)OC)N(C(=O)c1ccccc1)C2	.	-1	.	.	.	.
CC(=NNc1nc2ccccc2o1)c1cc2ccccc2cn1	58	-19	145*	-58	42	-13
COC(=O)c1sccc1NC(=O)c1ccc(C)s1	7	34*	.	.	5	2
COc1ccc(-c2nc3ccccc3s2)cc1	26	5	18	-22	2	-17
NC(=O)C1CCN(c2nc(-c3ccccc3F)cs2)CC1	-82	?	.	88*	.	0
O=C(COC(=O)c1ccc(N2CCCC2=O)cc1)c1ccccc1	-53	16	13	.	49	-2
CC1=CC(C)[C@H](/C=N/n2c(=O)[nH]c3c([nH]c4ccc(C)cc43)c2=O)C(C)C1 (stereo not given in full)	-5	-16	.	6	-5	60*
O=C(O)c1ccc(N/N=C/C(Br)=C/c2ccccc2)cc1	-59	27	-9	60	0	-6
O=C(CC1CCCC1)N[C@H](C(=O)N1CCC[C@H]1C(=O)NCc1ccccc1)c1ccccc1	.	-3	.	.	.	.
SMILES	TRPM1 prom inh	Wnt act	PfHsp90 set2	MITF act	NSD2 HMT inh	Glyco luc inh
Cc1cccc(Nc2nc(-c3ccncc3)cs2)c1	-50	9	-9	50	-4	-8
O=C(Oc1c(CN2CCOCC2)cc(Cl)c2cccnc12)c1ccccc1F	68*	19	10	-68	2	-12
COc1cccc(/C=N/Nc2c(Cl)cncc2Cl)c1O	.	12	-39	113*	-1	-1
COc1ccc(CN(C)C(C)C(=O)Nc2ccc(S(=O)(=O)N3CCOCC3)cc2)c(OC)c1 (stereo not given)	-1	-1	9	0	0	1
Fc1ccccc1-c1nc2ccccc2[nH]1	-80	56*	35	85*	-5	-3
CCOCCCNC(=O)Cn1cnc2sc(C)c(S(=O)(=O)N3CCN(c4ncccn4)CC3)c2c1=O	-11	-1	2	7	.	0
COCCN=c1scc(-c2ccco2)n1/N=C/c1ccc(O)c(O)c1O	2	12	.	6	87*	-2
CN(c1cccc(NC(=O)CN(c2cccc(F)c2)S(C)(=O)=O)c1)S(C)(=O)=O	3	-1	14	2	-1	4
O=C(NCc1ccc2c(c1)OCO2)c1ccc(S(=O)(=O)C(F)F)cc1	-10	-2	1	15	1	-3
COc1ccccc1CCn1cnc(-c2cccc(Cl)c2)c1CC(C)C	.	-3	.	.	.	.
C=CCSc1n[nH]c(-c2ccccc2)n1	-68	.	-1	71	3	1
CN(C)c1ccc(N/C=C/C(=O)c2ccco2)cc1	-18	43*	0	21	5	-16
CCn1c(COc2ccc(OC)cc2)nc2ccccc21	-45	43*	-6	59	0	-7
Cc1ccc(CNC(=O)COC(=O)C2CCN(S(=O)(=O)c3cccs3)CC2)cc1	0	96*	10	-2	-7	2
Cc1ccsc1C(=O)NCCc1c[nH]c2ccccc12	-52	24	-28	50	6	1
CN(C)c1ccccc1-c1csc(N2CCC(C(N)=O)CC2)n1	-94	17	-19	97*	.	0
CC(C)C1OC(CCc2ccccc2)Cc2[nH][nH]c(=O)c21 (stereo not given)	.	2	.	.	.	.
Fc1ccccc1Nc1nc2ccccc2o1	-82	0	46	100*	-2	-14
COc1ccc(C(=O)C(=O)N2CCN(C(=O)c3cc(C(F)(F)F)cc(C(F)(F)F)c3)CC2)cc1OC	.	0	.	.	39	.
Cc1cc2c3c(c1C)C1(C(=O)N3C(C)(C)CC2C)C(C#N)=C(N)OC2=C1C(=O)CC(C)(C)C2 (stereo not given)	-3	.	-20	5	4	-2
CN1/C(=C/c2cccc[n+]2C)Sc2ccccc21	18	2	2	-13	.	15
C=CCN1C(=O)/C(=C/N(C)C)S/C1=N\S(=O)(=O)c1cccs1	.	-1	.	.	2	1
COc1ccc2nc(C)cc(Nc3ccc(C)cc3)c2c1	13	-3	-1	-11	14	4
CN(C)c1ccc(-c2cc(O)c3ncccc3c2)cc1	-21	13	101*	20	.	-4
N#C/C(=N\Nc1ccc(F)cc1)C(=N)N1CCCCC1	-109	.	-7	114*	1	-12
Cc1cc(C)nc(NC(=O)/C=C/c2ccc3c(c2)OCO3)c1	-111	44*	1	115*	3	-3
